{
  "source": "PubChem BioAssay (NCI)",
  "note": "The panel holds about 83,000 compounds, 20% with a hit somewhere; the sample as a whole holds those more often.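 96-well plates, one dose, 48 hours. Percent growth reported; active if below 10.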 Calls of active or inactive are those of the source.",
  "data": [
    {"tested_on": "NCI-H226 lung", "test": "NCI-60 one-dose screen, 48 h (100 = growth as untreated, 0 = no growth, -100 = all killed)", "details": "10 µM unless noted", "protocol": "Growth inhibition of the NCI-H226 human Non-Small Cell Lung tumor cell line is measured as a screen for anti-cancer activity. Cells are grown in 96 well plates and exposed to the test compound for 48 hours. Compounds are tested at a single concentration, which is 10^-5 M for most compounds. The reported endpoint is percent growth (GI% or GIPRCNT), where numbers from 0 - 100% represent growth inhibition, and numbers from -100% - 0 represent cell death. For example, a value of 40 represents 60% growth inhibition. A value of 0 means no net growth occurred over the course of the experiment. A value of -40 indicates 40% of cells at the beginning of the experiment died by the end of the experiment. A value of -100 means all cells are dead at the end of the experiment.\nNCI-60 Human Tumor Cell Lines Screen was performed using the standard one-dose NCI protocol, which is described in more detail at https://dtp.cancer.gov/discovery_development/nci-60/default.htm.\nCompounds with GIPRCNT values below 10 were considered active. Activity score was based on GIPRCNT using the following formula: […]\nScore is 0 for GIPRCNT values of 100 or above, 50 for GIPRCNT values of 0, and 100 for GIPRCNT values of -100.", "values": [
      {"smiles": "C/C=C/C1=CN2C(=O)c3cc(OC4OC(C)C(NC)C(C)(O)C4O)c(C)cc3N=C[C@@H]2C1", "note": "(stereo not given in full)", "growth": "6.1% (active)"},
      {"smiles": "Fc1ccccc1-c1nc(-c2nc3cc(Cl)c(Cl)cc3[nH]2)c2ccccn12", "growth": "78.5% (inactive)"},
      {"smiles": "CCOC(=O)CN1/C(=N/c2sc3c(c2C(=O)OCC)CCN(C(=O)OCC)C3)SC(=O)/C1=C\\C(=O)OC", "growth": "92.2% (inactive)"},
      {"smiles": "COc1ccc(C2NN=C3c4ccccc4CCC32)cc1", "note": "(stereo not given)", "growth": "73.5% (inactive)"},
      {"smiles": "CCC(=O)Oc1ccc(/C(=C(/C)Cc2cccc(OC)c2)c2ccc(OCCN(C)C)cc2)cc1", "growth": "111% (inactive)"},
      {"smiles": "COc1ccccc1CNCCCN1C(=O)c2ccc3c4c(ccc(c24)C1=O)C(=O)N(CCCNCCCCNCCCN)C3=O", "growth": "-59.9% (active)"},
      {"smiles": "Cn1c(=O)c2[nH]c(C3CC=CCC3)nc2n(C)c1=O", "note": "(stereo not given)", "growth": "103% (inactive)"},
      {"smiles": "c1ccc(-c2cn(-c3ccccc3)c(-c3ccccc3)n2)cc1", "growth": "93.4% (inactive)"},
      {"smiles": "Cn1ccc(Nc2nccc(Oc3ccc(C(=O)Nc4cccc(F)c4)c(Cl)c3)n2)c1", "growth": "68% (inactive)"},
      {"smiles": "Nc1nc(=O)c2ccccc2s1", "growth": "112% (inactive)"},
      {"smiles": "CCN(CC)CCC(CNc1ccnc2cc(Cl)ccc12)c1ccc(Cl)cc1", "note": "(stereo not given)", "growth": "14.4% (inactive)"},
      {"smiles": "CCCCNC(=O)Oc1ccc(/C(=C(\\C)c2ccccc2)c2ccc(OCCN(CC)CC)cc2)cc1", "growth": "85.4% (inactive)"},
      {"smiles": "O=C(Nc1ccc2c(c1)OCO2)C(=O)c1c[nH]c2cc(F)ccc12", "growth": "73% (inactive)"},
      {"smiles": "CCOC(=O)c1c(/N=C2\\SC(=O)/C(=C\\C(=O)OC)N2NC)sc2c1CCN(C(=O)OCC)C2", "growth": "99% (inactive)"},
      {"smiles": "O=c1[nH]c2ccc(Br)cc2c2c1C(c1ccc(Cl)cc1)c1c(ncn3nc(-c4ccco4)nc13)O2", "note": "(stereo not given)", "growth": "65.5% (inactive)"},
      {"smiles": "C=C1CCC2C3(C)COC(c4c(OC)cccc4OC)OC3CCC2(C)C1C/C=C1/C(=O)OCC1O", "note": "(stereo not given)", "growth": "80.2% (inactive)"},
      {"smiles": "Cc1ccc(S(=O)(=O)NCCCNc2cc(-c3cn(C(C)(C)C)nc3-c3cccc(O)c3)ccn2)cc1", "growth": "54.6% (inactive)"},
      {"smiles": "CC1(c2ccc(Cl)cc2)OC(=O)CC(=O)O1", "growth": "104% (inactive)"},
      {"smiles": "O=C(NCCNc1nccc(-n2ccc3cccnc32)n1)c1ccc(C(F)(F)F)cc1", "growth": "97.7% (inactive)"},
      {"smiles": "O=c1[nH]c(Nc2ccc(S(=O)(=O)O)cc2)nc2nc(Nc3ccc(NC(=S)Nc4ccccc4)cc3)nc(-c3ccc(O)cc3O)c12", "growth": "88.6% (inactive)"},
      {"smiles": "CCN(CC)c1ccc(CNc2ccnc3ccccc23)cc1", "growth": "58.6% (inactive)"},
      {"smiles": "CCOC(=O)c1ccc2c(c1)c1c(C)c3cccnc3c(C)c1n2C", "growth": "53.1% (inactive)"},
      {"smiles": "N=C(N)c1ccc(-c2ccc(-c3cncc4ccccc34)s2)cc1F", "growth": "-64% (active)"},
      {"smiles": "COc1ccc(-c2nc(/C=N/Nc3cc(C)nc4ccc(Br)cc34)c(C)o2)cc1", "growth": "-37.4% (active)"},
      {"smiles": "COC(=O)c1cccc2c1N(C)c1c(cccc1C(=O)OC)CC2", "growth": "112% (inactive)"},
      {"smiles": "O=C1Nc2ccc(Cl)cc2C12Nc1cc(Cl)ccc1S2", "note": "(stereo not given)", "growth": "105% (inactive)"},
      {"smiles": "O=C(Nc1cccc(-n2cc(-c3ccncc3)c(-c3ccc(Cl)c(O)c3)n2)c1)c1ccccc1", "growth": "89.6% (inactive)"},
      {"smiles": "Fc1ccc(Nc2nc(NCCNc3ccnc4cc(Cl)ccc34)nc(N3CCOCC3)n2)cc1", "growth": "94.8% (inactive)"},
      {"smiles": "CCCCN(CCCC)C(=N)c1ccnc2ccccc12", "growth": "116% (inactive)"},
      {"smiles": "C=C1CC2(OC1=O)C(=O)N(CCCN1C(=O)C3(CC(=C)C(=O)O3)c3ccccc31)c1ccccc12", "note": "(stereo not given)", "growth": "78.7% (inactive)"},
      {"smiles": "Brc1cccc(-c2cc(-c3ccc4c(c3)OCCCO4)[nH]n2)c1", "growth": "72% [25 µM] (inactive)"},
      {"smiles": "CC(C)(C)n1cc(-c2ccnc(NCCNS(=O)(=O)c3ccc(F)cc3)c2)c(-c2cccc(O)c2)n1", "growth": "50.4% (inactive)"},
      {"smiles": "Cn1c2ccc(Br)cc2c2c3c(c4c5ccccc5[nH]c4c21)C(=O)N(O)C3=O", "growth": "24.1% (inactive)"},
      {"smiles": "COc1cc(NCCCCCN)c2ncccc2c1", "growth": "112% (inactive)"},
      {"smiles": "CCN(CC)CCCC(C)Nc1c2ccc(Cl)cc2nc2cc(OC)c(OC)cc12", "note": "(stereo not given)", "growth": "32.3% (inactive)"},
      {"smiles": "Cn1cnc2c(N3CCN(C(=O)OCc4ccc5c(Cl)cc(Cl)c(O)c5n4)CC3)nc(Cl)nc21", "growth": "72.9% (inactive)"},
      {"smiles": "COc1ccc(S(=O)(=O)NCCCNc2nccc(-n3ccc4cccnc43)n2)cc1", "growth": "89.9% (inactive)"},
      {"smiles": "O=C(CN1CCN(c2cc3c(cc2F)c(=O)c(C(=O)N/N=C/c2ccccc2O)cn3C2CC2)CC1)N/N=C\\c1ccccc1O", "growth": "36.4% (inactive)"},
      {"smiles": "COc1ccc2[nH]c(=O)c3c4ccccc4cn3c2c1", "growth": "37% (inactive)"},
      {"smiles": "COc1ccc(-c2nc(/C=C3/C(=O)Nc4ccc(F)cc43)c3ccccn23)cc1", "growth": "114% (inactive)"}
    ]}
  ]
}
